Data on 29 sequences can be found in the OligoGym collection.
Further: reference of the scale not given here.

The target of one assay is AIG1. The experiment in a line: pooled miR-30 sensor sort-seq; sequence = guide strand. The settings on record: shRNA.
For TTCTTTAACACACAGTGAGGGT, the sensor-assay potency score (higher = more potent) is -0.962.
Still for that read-out and setting: for TTAAGATGGTTGTAGACCCAAA the value was -0.997; for TTCGGGTATATCATCTCTCTGT, -0.249.
Sequence TAGAGCAGTAAGACAGCAGGAT registered a sensor-assay potency score (higher = more potent) of 0.285.
Still for that read-out and setting: for ATAAAGGGCAGAACCGTCGTGT the value was 0.238.

Another assay deals with AK1. The description is as above. The settings on record: shRNA.
The sequence TACAGCAGCAGTGTGGGCTGTC had a sensor-assay potency score (higher = more potent) of 0.332.
On the same count and under the same terms, for TTTGGAAGTATTGACTTTGGCC the value was -0.356; for TACTTCTGCACGATCTTCTCAC, 0.346.
TAGCCATCAATCAGGAAGCCTT displayed a sensor-assay potency score (higher = more potent) of -0.92.
TTGATGGTCTCCTCATTGTCGT had a sensor-assay potency score (higher = more potent) of -0.675.
Still for that read-out and setting: for TAATAGGTCTCCAGCCGCTTTT the value was -1.38.
On to TGTCTCCAGTGGAACCAGCTGC, for which the sensor-assay potency score (higher = more potent) is -0.761.
Regarding TGCGTCCACATACAGCAGCAGT, the sensor-assay potency score (higher = more potent) was -1.67.
For the sequence TCATTGTCGTCCACACGCCCGC, the sensor-assay potency score (higher = more potent) is -0.841.
In the case of TGATGGTCTCCTCATTGTCGTC, the sensor-assay potency score (higher = more potent) was -1.72.
With TCGCTCAAACTCTTCTCCTTGC, the sensor-assay potency score (higher = more potent) was -0.418.
The same measure, in the same setting: for TGTAATAGGTCTCCAGCCGCTT the value was -0.437; for TTGACTTTGGCCACCATGGCAT, -0.482.
As to TCCACATACAGCAGCAGTGTGG, the sensor-assay potency score (higher = more potent) is -1.37.
Still for that read-out and setting: next, TTGTAATAGGTCTCCAGCCGCT: -0.883; TTGTCGTCCACACGCCCGCTGG: -1.2.
Turning to TGCACGATCTTCTCACACTGGG, the sensor-assay potency score (higher = more potent) was -0.837.
Turning to TTTCCGACAGCTTCTTGCCCCT, the sensor-assay potency score (higher = more potent) is -0.367.
TTGACCTTGCGCACAATGCCAC yielded a sensor-assay potency score (higher = more potent) of -0.47.
For the sequence ATGATTTCCGACAGCTTCTTGC, the sensor-assay potency score (higher = more potent) is -1.06.
The sequence TTTGATGGTCTCCTCATTGTCG registered a sensor-assay potency score (higher = more potent) of -0.362.
Still for that read-out and setting: next, ATTGTCGTCCACACGCCCGCTG: -0.347.
Take TTCTCCTTGCTGCACCTCCCGC: the sensor-assay potency score (higher = more potent) is -1.57.
Turning to TCCAACACTGTCTCCAGTGGAA, the sensor-assay potency score (higher = more potent) is -1.08.
